Source: PubChem BioAssay (several laboratories)
The list is not random: actives were taken first. Their share in the collection is about 3.9%.
Mtb FBA inh: inhibitors of M. tuberculosis fructose-bisphosphate aldolase | P9WQA3 | purified M. tuberculosis FBA, fluorescence read-out | inhibition, % at 1 µM | 360,000 tested, 2.3% active | AID 588726;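 also: 0% = vehicle and 100% = reference inhibitor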
Target sequence (P9WQA3 whole entry, looked up): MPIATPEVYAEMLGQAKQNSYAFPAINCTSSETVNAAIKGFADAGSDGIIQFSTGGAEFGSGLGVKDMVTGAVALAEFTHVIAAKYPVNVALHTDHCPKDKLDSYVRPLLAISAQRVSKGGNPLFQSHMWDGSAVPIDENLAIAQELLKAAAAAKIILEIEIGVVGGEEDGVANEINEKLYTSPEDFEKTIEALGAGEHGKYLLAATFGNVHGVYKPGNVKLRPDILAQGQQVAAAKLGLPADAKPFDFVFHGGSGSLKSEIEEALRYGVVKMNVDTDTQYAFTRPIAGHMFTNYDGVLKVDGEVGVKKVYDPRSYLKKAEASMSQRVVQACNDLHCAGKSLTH
CCHF vOTU inh: blocks the CCHF virus ovarian tumor domain protease | CCHFV vOTU protease, Pep-AMC fluorescence | inhibition, % at 11.5 µM | 370,000 tested, 0.55% active | AID 651958; in the data active = inhibition above about 30%; also: 0% = vehicle wells with enzyme and 100% = no enzyme wells
Vc quorum ag: induces V. cholerae light production without autoinducers | V. cholerae BH1578 lux reporter, luminescence, 6 h | activation, % at 18.7 µM | 350,000 tested, 0.16% active; in the data active = activation mostly above about 9.7%, no sharp cut-off
GDH-TPI counter-1: counter-screen for M. tuberculosis FBA inhibitors: GDH-TPI coupled enzymes | GDH-TPI coupled enzyme counterscreen, NADH absorbance | inhibition, % at 4.8 µM | 360,000 tested, 1.2% active | AID 588335; in the data active = inhibition above about 30%;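 also: 0% = DMSO wells and 100% = wells lacking the enzyme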
Mtb FBA inh conf: Mtb FBA inhibition, confirmed; shares compounds with Mtb FBA inh; purified M. tuberculosis FBA, fluorescence read-out; inhibition, % at 1 µM; 5,600 tested, 78% active; AID 651616;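 also: 0% = vehicle wells and 100% = reference inhibitor wells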
GDH-TPI counter-2: GDH-TPI inhibition counter-screen for FBA inhibitors; shares compounds with Mtb FBA inh; GDH-TPI coupled enzyme counterscreen, fluorescence; inhibition, % at 1 µM; 5,600 tested, 81% active; AID 652141; in the data active = inhibition above about 10%
An asterisk follows results filed as active; i = inactive; . = not tested or not shown; + = active, no number. Rule as the data show it, unless noted: active = inhibition above about 27%; inactive = the rest.

SMILES	Mtb FBA inh	CCHF vOTU inh	Vc quorum ag	GDH-TPI counter-1	Mtb FBA inh conf	GDH-TPI counter-2
CC(C)C[C@H](NC(=O)c1nc[nH]c1C(=O)NCC(=O)OCc1ccccc1)C(=O)OC(C)(C)C	1	24	i	4	.	.
Cc1cccc(-c2nc(C#N)c(NC3CCCCC3)o2)c1	96*	-1	i	14	35*	27*
COC(=O)Cc1cc(=O)n2c(nc3ccccc32)[nH]1	65*	-28	-1	14	35*	18*
c1ccc(SCc2cn3cccnc3n2)nc1	74*	-56	0	-7	65*	39*
Cc1ccc2nc(NCCC(=O)O)nc(-c3ccccc3)c2c1	36*	-11	i	2	48*	48*
COc1ccc(CCN(C)C(=O)c2cc(S(=O)(=O)N3CCCCC3)ccc2Cl)cc1OC	-1	5	-10	5	.	.
O=S(=O)(NC1=NCCCCC1)c1ccc2sc(NS(=O)(=O)c3ccc4ccccc4c3)nc2c1	2	17	i	-1	.	.
Cc1oc2cc3oc(=O)c(CC(=O)NCC(=O)N[C@@H](C(=O)O)c4ccccc4)c(C)c3cc2c1C	7	-16	0	15	.	.
COC(=O)Cn1c2ccccc2c2nc3ccccc3nc21	1	7	0	27	.	.
Cc1noc(C)c1CSc1nnc(-c2c[nH]c3ccccc23)n1-c1ccc(Cl)cc1	0	0	i	-6	.	.
O=C1NC(c2cccc(OCc3ccccc3)c2)Nc2ccccc21 (stereo not given)	42*	-61	6	0	168*	134*
O=C(Nc1ccc(-c2nc3ccccc3o2)cc1)C1CCCO1 (stereo not given)	34*	-8	i	18	-3	-2
COC1(OC)N=C(N)C2(C#N)C(c3ccccc3)NC(C)=CC12C#N (stereo not given)	62*	-35	1	-2	+	+
CCn1c(-c2ccco2)nc2ccccc21	16	5	i	-10	.	.
CN(CC(=O)Nc1ccc(N2CCOCC2)cc1)C(=O)CCNC(=O)c1ccc(Br)cc1	-1	0	i	-3	.	.
Cc1cccc(NC(=O)COC(=O)Cc2cccs2)c1C	3	5	1	-9	.	.
COc1ccc2oc(-c3ccccc3)c(C(=O)N(C)C)c2c1	34*	-14	i	10	120*	113*
Cc1cc2oc(=O)c(CC(=O)NCCCO)c(C)c2c2occ(C(C)(C)C)c12	31*	-43	-1	10	57*	54*
O=C(NCc1cc2ccccc2[nH]1)C1CCC(=O)N(CCCN2CCCC2=O)C1 (stereo not given)	30*	5	-1	5	62*	32*
CCOc1cc(C)c(Cl)cc1S(=O)(=O)NCc1ccco1	1	12	1	6	.	.
Fc1cccc(Cc2c(-c3ccco3)nc3c4ccccc4ccn23)c1	27*	4	.	.	68*	46*
COC(=O)Cc1c(C)c2ccc(OC3CCCCC3=O)c(C)c2oc1=O (stereo not given)	108*	-52	i	5	24	17*
COc1cccc(-c2cc(C(=O)N3CCCCC3C)no2)c1 (stereo not given)	-1	-8	-1	-9	.	.
COc1cc(C(=O)Nc2ccc(OCC(=O)N3CCOCC3)cc2C)cc(OC)c1OC	1	0	-4	11	.	.
CCN(CC)CCCNC(=O)c1cn(CCOC)c(=O)c2c1c1ccccc1n2C	29*	-22	1	5	102*	96*
SMILES	Mtb FBA inh	CCHF vOTU inh	Vc quorum ag	GDH-TPI counter-1	Mtb FBA inh conf	GDH-TPI counter-2
Cc1ccc2cc(-c3noc(C(C)(C)C)n3)c(=O)[nH]c2c1	30*	-3	i	15	65*	58*
CN(C)c1ccc(P(=O)(OC2CCCCC2)C(O)c2ccccn2)cc1 (stereo not given)	68*	10	-1	7	73*	79*
CC(=O)N1c2ccccc2NC2=C(C(=O)CCC2)C1c1cccnc1 (stereo not given)	-1	4	3	28	.	.
CC(=O)Nc1ccc(S(=O)(=O)NC2=C(N3CCN(Cc4ccccc4)CC3)C(=O)c3ccccc3C2=O)cc1	-2	28	0	5	.	.
O=C(CN1CCCCCC1)NCC1CCCO1 (stereo not given)	97*	-13	-1	-3	80*	73*
O=C(COC(=O)/C=C/c1ccccc1)NC1CCCCC1	0	10	i	3	.	.
O=C(O)CCCCCNC(=O)c1ccccc1Br	1	-11	2	11	.	.
Cc1ccc(N(C(C)C(=O)O)S(=O)(=O)c2c(C)[nH]c(=O)[nH]c2=O)cc1 (stereo not given)	0	0	0	3	.	.
CC(=O)Nc1sc(N/N=C/c2ccc(N(C)C)cc2)nc1-c1ccc(C)cc1	39*	-73	i	40*	132*	102*
COC(=O)c1ccc(OCCCCN(C)Cc2ccccc2)cc1	7	13	i	13	.	.
c1ccc(OCc2nnc3n2N=C(c2ccccc2)CS3)cc1	7	18	0	1	.	.
N#CC1=C(N2CCCCC2)c2cc3c(n2C1=O)CCCC3	-2	0	3	18	.	.
COc1ccc2nc(N/C(N)=N/S(C)(=O)=O)nc(C)c2c1	53*	-32	0	-1	+	+
COC(=O)c1cc(-c2c(C)oc3cc(OC(C)C)ccc3c2=O)c(C)o1	0	-2	0	10	.	.
O=[N+]([O-])/C=C1/CCCCCN1	2	1	0	19	.	.
O=c1cc(-c2ccc(O)cc2)oc2c1ccc1ccccc12	11	6	i	14	.	.
CCOC(=O)c1ccc(-c2ccc3oc(-c4ccsc4)cc(=O)c3c2)cc1F	-1	21	i	5	.	.
CCc1c(C)sc(NC(=S)N2CCN(S(C)(=O)=O)CC2)c1C(=O)OC	-1	2	1	11	.	.
Cc1ccc(C2OC34CCCCCC3C(C#N)(C(=N)O4)C2(C#N)C#N)cc1 (stereo not given)	70*	-92	0	4	119*	102*
CCN(CC(=O)Nc1c(F)cccc1F)C(=O)c1cc2c(cc1Cl)N1CCCCCC1=NS2(=O)=O	0	-2	i	1	.	.
CC(OC(=O)c1ccccc1NCCO)C(=O)NC1CCCCC1C (stereo not given)	96*	-94	i	4	1	-4
O=C(O)CCc1ccc(-c2ccccc2)n1CC1CCCO1 (stereo not given)	37*	-48	-1	-1	133*	119*
COc1ccc2[nH]c(C(=O)NCc3ccc4c(c3)OCO4)cc2c1	39*	-16	-1	11	5	-2
CN(C)c1ccc(C(=O)c2ccc(O)cc2O)cc1	-2	4	0	19	.	.
CC(=O)Nc1nc(CC(C)C)cc(-c2ccco2)c1C#N	50*	-17	1	-3	177*	146*
COCCn1c(SCC(=O)Nc2cc(C)nn2-c2ccccc2)nnc1-c1ccncc1	-1	23	0	3	.	.
